# Test results as given in article PMC7862700, “An all-to-all approach to the identification of sequence-specific readers for epigenetic DNA modifications on cytosine”.
# Legend:
# Test in all cases: DAPPL (digital affinity profiling via proximity ligation, sequencing); 10 mM Tris-HCl pH 7.5, 50 mM NaCl, 1 mM DTT, 4% glycerol, room temperature, 30 min; GST-TFs on glutathione beads, 16-mer random dsDNA library, 0.1% formaldehyde crosslink after washing; high values mean tight binding
# FEV = molecular target: T1, FEV (Homo sapiens, UniProt Q99581 1-238); details: protein: recombinant; tags: N-terminal GST; dsDNA, one strand shown
# T1 sequence: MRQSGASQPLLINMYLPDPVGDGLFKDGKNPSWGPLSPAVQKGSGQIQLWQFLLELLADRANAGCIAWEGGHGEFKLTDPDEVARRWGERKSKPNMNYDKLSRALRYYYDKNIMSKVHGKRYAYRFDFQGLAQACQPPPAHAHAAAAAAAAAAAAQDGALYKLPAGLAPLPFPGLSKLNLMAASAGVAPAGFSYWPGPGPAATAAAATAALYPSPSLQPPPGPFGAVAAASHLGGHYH
# Procedure, shortened: (§1)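 Beads coated with glutathione captured GST-fused human transcription factors that had been expressed in yeast, and the factors were then given DNA barcodes and pooled with a tag-only sample. The pools were incubated with 200 nmole of a random double-stranded 16-mer DNA library in Tris/NaCl/DTT/glycerol buffer for 30 min at room temperature, washed, crosslinked with 0.1% formaldehyde and proximity-ligated with BsaI/T4 ligase at 37 °C for 1 h. PCR amplification and Illumina NextSeq500 sequencing came last. Binding signal is each hexamer's read frequency for a factor divided by its frequency for the tag-only sample.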
# ETV5 = ETV5 (Homo sapiens, UniProt P41161 1-510); details: protein: recombinant; tags: N-terminal GST; dsDNA, one strand shown
# ETV5, sequence (P41161 whole entry): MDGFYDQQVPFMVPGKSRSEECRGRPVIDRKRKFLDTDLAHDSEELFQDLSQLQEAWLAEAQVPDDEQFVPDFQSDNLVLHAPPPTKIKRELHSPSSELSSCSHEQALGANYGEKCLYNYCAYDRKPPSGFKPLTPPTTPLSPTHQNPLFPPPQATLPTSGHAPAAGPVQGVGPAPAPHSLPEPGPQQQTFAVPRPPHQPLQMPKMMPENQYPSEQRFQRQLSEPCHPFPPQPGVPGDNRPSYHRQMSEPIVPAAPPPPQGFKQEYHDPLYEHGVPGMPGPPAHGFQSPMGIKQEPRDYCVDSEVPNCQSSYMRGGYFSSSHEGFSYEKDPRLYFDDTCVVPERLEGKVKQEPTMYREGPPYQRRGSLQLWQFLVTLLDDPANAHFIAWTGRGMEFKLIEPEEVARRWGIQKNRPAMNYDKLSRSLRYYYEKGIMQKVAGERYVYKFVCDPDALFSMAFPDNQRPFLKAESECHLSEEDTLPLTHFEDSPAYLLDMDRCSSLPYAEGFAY
# Procedure, shortened: as §1
# HSF1 = HSF1 (Homo sapiens, UniProt Q00613 1-529); details: protein: recombinant; tags: N-terminal GST; chain copies: 3; dsDNA, one strand shown
# HSF1, sequence (Q00613 whole entry): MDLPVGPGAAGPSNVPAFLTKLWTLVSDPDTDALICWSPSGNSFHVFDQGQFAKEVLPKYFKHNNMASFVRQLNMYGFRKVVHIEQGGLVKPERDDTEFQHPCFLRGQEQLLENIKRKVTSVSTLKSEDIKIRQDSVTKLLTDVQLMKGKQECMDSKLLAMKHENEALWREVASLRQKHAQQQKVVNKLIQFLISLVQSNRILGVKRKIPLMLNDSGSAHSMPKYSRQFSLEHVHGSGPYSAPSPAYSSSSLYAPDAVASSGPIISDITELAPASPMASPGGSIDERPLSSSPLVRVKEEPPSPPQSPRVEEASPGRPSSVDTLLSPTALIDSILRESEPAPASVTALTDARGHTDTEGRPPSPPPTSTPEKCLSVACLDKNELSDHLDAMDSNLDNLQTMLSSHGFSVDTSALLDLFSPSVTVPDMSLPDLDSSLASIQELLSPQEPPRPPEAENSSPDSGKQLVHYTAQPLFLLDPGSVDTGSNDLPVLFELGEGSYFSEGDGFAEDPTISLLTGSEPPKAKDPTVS
# Procedure, shortened: as §1
# SPIC = molecular target: T2, SPIC (Homo sapiens, UniProt Q8N5J4 1-248); details: protein: recombinant; tags: N-terminal GST; dsDNA, one strand shown
# T2 sequence: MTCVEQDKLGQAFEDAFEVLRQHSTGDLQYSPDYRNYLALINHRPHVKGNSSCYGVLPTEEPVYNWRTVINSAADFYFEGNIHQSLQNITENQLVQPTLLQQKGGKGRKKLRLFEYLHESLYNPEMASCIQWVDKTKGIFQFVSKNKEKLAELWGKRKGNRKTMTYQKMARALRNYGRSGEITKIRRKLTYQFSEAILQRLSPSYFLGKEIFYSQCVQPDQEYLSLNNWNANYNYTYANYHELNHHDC
# Procedure, shortened: as §1
# ELF4 = ELF4 (Homo sapiens, UniProt Q99607 1-663); details: protein: recombinant; tags: N-terminal GST; dsDNA, one strand shown
# ELF4, sequence (Q99607 whole entry): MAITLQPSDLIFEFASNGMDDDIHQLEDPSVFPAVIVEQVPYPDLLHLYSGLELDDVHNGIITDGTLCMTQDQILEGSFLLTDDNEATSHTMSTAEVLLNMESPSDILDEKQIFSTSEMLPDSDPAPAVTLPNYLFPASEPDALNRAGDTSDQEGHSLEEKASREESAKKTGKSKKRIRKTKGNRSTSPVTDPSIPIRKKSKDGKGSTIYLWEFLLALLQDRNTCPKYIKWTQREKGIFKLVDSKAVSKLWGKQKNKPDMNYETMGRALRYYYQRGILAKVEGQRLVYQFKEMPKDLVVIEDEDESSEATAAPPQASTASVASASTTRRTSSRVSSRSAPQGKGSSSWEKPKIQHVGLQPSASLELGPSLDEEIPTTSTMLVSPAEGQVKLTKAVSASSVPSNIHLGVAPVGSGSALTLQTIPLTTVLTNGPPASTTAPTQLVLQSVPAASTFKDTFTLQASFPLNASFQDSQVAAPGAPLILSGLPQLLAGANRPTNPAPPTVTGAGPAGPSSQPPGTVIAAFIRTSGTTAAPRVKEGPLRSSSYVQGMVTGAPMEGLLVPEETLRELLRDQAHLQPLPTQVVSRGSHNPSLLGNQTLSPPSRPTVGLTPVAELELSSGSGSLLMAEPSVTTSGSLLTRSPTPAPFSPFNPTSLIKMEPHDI
# Procedure, shortened: as §1
# ELK4 = molecular target: T3, ELK4 (Homo sapiens, UniProt P28324-2 1-405); details: protein: recombinant; tags: N-terminal GST; dsDNA, one strand shown
# T3 sequence: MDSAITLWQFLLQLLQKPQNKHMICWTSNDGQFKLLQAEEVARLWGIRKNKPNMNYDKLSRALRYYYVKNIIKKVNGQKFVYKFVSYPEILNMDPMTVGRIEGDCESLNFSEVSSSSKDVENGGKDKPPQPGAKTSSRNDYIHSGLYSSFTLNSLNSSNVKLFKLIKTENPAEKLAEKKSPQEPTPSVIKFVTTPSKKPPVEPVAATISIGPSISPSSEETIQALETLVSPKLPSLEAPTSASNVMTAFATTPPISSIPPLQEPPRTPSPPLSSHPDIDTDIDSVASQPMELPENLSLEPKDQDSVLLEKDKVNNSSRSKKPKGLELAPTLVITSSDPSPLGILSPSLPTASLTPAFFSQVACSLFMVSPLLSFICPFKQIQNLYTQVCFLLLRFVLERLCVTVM
# Procedure, shortened: as §1
# ETV2 = molecular target: T4, ETV2 (Homo sapiens, UniProt O00321 1-342); details: protein: recombinant; tags: N-terminal GST; dsDNA, one strand shown
# T4 sequence: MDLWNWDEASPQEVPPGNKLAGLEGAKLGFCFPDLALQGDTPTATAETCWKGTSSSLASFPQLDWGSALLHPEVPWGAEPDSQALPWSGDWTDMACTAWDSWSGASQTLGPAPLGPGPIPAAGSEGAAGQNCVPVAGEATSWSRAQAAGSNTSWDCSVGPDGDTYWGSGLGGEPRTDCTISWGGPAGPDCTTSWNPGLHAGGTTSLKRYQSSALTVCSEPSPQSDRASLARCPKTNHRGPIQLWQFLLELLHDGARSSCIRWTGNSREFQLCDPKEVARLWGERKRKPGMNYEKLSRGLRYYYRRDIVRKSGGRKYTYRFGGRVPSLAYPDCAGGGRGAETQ
# Procedure, shortened: as §1
# ELF3 = molecular target: T5, ELF3 (Homo sapiens, UniProt P78545 1-371); details: protein: recombinant; tags: N-terminal GST; dsDNA, one strand shown
# T5 sequence: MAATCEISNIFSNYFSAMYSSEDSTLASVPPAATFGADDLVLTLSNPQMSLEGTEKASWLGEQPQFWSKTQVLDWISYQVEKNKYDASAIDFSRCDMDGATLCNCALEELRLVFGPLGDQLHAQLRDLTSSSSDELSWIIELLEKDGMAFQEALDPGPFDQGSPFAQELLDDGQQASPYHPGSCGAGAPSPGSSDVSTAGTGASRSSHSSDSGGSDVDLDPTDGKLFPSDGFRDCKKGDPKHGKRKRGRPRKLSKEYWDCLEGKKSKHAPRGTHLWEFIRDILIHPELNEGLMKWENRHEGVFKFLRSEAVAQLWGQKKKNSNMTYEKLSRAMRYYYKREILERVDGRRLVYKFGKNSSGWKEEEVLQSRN
# Procedure, shortened: as §1
# CRX = CRX (Homo sapiens, UniProt O43186 1-299); details: protein: recombinant; tags: N-terminal GST; dsDNA, one strand shown
# CRX, sequence (O43186 whole entry): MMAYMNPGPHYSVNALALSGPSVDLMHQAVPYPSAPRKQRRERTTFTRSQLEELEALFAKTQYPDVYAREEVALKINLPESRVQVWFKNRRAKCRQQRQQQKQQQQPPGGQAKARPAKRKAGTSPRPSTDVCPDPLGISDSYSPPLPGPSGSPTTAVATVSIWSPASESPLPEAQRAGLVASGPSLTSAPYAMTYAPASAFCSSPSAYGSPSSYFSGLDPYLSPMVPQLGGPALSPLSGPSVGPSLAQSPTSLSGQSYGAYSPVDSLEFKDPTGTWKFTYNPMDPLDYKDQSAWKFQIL
# Procedure, shortened: as §1
# ETV1 = ETV1 (Homo sapiens, UniProt P50549 1-477); details: protein: recombinant; tags: N-terminal GST; dsDNA, one strand shown
# ETV1, sequence (P50549 whole entry): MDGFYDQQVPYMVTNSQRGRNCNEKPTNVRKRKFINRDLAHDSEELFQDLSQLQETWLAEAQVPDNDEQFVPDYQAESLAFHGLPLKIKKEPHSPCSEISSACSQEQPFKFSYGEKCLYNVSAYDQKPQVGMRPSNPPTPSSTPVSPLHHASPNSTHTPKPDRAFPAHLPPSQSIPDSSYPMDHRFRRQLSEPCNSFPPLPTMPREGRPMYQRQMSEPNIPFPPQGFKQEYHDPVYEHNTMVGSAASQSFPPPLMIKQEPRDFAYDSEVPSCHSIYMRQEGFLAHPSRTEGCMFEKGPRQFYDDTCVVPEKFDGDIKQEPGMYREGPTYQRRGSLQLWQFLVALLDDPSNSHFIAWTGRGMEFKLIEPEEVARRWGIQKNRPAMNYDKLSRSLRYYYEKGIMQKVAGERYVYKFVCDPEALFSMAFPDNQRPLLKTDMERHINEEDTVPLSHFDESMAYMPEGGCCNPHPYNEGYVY
# Procedure, shortened: as §1
# ERF = molecular target: T6, ERF (Homo sapiens, UniProt P50548 1-548); details: protein: recombinant; tags: N-terminal GST; dsDNA, one strand shown
# T6 sequence: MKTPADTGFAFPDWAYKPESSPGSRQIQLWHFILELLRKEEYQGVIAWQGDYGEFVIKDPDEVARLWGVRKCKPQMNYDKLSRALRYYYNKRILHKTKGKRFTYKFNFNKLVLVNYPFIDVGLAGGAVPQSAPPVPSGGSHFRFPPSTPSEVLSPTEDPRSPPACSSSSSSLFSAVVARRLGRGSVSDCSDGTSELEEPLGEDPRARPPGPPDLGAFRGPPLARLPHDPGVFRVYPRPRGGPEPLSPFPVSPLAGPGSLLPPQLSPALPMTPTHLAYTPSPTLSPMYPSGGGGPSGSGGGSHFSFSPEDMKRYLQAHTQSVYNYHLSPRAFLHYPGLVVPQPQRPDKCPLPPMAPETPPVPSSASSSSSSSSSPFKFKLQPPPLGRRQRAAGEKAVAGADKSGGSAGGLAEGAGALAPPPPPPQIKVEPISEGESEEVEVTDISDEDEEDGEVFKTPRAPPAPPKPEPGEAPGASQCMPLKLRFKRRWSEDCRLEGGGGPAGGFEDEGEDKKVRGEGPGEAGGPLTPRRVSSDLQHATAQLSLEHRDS
# Procedure, shortened: as §1
# ETV3L = molecular target: T7, ETV3L (Homo sapiens, UniProt Q6ZN32 1-361); details: protein: recombinant; tags: N-terminal GST; dsDNA, one strand shown
# T7 sequence: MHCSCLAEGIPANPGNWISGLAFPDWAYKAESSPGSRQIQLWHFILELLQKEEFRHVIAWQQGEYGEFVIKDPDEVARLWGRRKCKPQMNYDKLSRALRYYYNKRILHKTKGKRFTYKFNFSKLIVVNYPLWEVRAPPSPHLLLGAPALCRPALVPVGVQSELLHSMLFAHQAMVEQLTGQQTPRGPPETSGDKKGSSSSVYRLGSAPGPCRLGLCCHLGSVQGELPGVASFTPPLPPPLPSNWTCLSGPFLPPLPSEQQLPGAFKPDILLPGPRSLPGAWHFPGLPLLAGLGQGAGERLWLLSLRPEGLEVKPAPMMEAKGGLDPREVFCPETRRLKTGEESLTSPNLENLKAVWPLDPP
# Procedure, shortened: as §1
# ETS2 = molecular target: T8, ETS2 (Homo sapiens, UniProt P15036 1-469); details: protein: recombinant; tags: N-terminal GST; dsDNA, one strand shown
# T8 sequence: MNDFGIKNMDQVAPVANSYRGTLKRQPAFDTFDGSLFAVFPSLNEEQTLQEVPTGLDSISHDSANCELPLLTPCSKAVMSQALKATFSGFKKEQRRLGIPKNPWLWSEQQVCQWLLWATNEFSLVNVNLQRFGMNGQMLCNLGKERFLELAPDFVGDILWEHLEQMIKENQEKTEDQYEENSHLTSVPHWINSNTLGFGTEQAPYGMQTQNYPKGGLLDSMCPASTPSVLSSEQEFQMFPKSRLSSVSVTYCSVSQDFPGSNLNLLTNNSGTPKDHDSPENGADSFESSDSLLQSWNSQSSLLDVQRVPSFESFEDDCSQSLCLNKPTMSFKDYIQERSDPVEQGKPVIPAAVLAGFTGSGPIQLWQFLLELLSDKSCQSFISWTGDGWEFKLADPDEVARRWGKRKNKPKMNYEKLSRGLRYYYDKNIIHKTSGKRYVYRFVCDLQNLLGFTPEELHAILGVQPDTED
# Procedure, shortened: as §1
# SPDEF = molecular target: T9, SPDEF (Homo sapiens, UniProt O95238 1-335); details: protein: recombinant; tags: N-terminal GST; dsDNA, one strand shown
# T9 sequence: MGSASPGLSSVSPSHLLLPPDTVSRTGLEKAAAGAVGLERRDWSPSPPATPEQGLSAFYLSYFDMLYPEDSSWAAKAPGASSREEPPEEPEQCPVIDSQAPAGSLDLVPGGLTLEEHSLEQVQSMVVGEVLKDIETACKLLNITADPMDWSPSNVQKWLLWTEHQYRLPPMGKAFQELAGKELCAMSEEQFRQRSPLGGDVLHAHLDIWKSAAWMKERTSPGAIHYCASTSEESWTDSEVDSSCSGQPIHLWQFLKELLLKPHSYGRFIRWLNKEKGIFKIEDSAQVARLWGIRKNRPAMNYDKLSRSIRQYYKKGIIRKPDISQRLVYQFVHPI
# Procedure, shortened: as §1
# ETV7 = molecular target: T10, ETV7 (Homo sapiens, UniProt Q9Y603 1-341); details: protein: recombinant; tags: N-terminal GST; dsDNA, one strand shown
# T10 sequence: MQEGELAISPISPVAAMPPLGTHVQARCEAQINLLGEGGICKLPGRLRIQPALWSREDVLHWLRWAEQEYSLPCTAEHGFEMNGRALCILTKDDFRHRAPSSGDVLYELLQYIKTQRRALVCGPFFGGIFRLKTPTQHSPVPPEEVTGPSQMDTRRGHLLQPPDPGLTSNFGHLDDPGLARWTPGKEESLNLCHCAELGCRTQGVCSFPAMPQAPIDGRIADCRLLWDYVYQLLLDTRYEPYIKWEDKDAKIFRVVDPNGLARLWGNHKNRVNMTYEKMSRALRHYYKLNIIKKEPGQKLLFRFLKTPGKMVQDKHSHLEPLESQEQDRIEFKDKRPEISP
# Procedure, shortened: as §1
# ELF5 = molecular target: T11, ELF5 (Homo sapiens, UniProt Q9UKW6-2 1-255); details: protein: recombinant; tags: N-terminal GST; dsDNA, one strand shown
# T11 sequence: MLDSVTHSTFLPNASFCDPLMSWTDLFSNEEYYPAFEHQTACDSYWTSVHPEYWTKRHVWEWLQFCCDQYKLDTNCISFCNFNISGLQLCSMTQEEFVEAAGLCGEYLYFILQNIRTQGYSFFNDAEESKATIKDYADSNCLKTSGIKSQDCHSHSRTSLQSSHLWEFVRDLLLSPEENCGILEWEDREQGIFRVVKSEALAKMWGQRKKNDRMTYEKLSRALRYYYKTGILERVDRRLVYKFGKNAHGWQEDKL
# Procedure, shortened: as §1
# ETV3 = molecular target: T12, ETV3 (Homo sapiens, UniProt P41162-2 1-143); details: protein: recombinant; tags: N-terminal GST; dsDNA, one strand shown
# T12 sequence: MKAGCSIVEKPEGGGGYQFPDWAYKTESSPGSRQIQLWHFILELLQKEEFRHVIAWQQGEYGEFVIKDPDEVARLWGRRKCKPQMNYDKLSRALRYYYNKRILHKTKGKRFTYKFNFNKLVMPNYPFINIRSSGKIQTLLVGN
# Procedure, shortened: as §1
# ETV6 = ETV6 (Homo sapiens, UniProt P41212 1-452); details: protein: recombinant; tags: N-terminal GST; dsDNA, one strand shown
# ETV6, sequence (P41212 whole entry): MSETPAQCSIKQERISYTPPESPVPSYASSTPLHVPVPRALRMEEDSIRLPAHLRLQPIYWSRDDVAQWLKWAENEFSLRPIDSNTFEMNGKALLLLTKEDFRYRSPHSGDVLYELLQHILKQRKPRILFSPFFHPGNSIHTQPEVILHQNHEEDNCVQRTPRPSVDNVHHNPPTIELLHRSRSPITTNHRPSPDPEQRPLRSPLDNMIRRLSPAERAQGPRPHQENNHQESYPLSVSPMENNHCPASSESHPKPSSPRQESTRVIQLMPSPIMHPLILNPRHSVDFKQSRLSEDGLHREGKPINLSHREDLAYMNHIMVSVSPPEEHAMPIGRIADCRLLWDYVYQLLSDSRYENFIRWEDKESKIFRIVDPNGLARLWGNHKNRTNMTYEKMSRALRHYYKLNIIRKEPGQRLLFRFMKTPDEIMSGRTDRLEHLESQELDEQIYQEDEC
# Procedure, shortened: as §1
sequence,measurement,setting,value
CTGGAT,binding signal,FEV,"1.38 fold enrichment (6-mer frequency, TF over GST control)"
same,binding signal,ETV5,"1.4 fold enrichment (6-mer frequency, TF over GST control)"
same,binding signal,HSF1,"2.19 fold enrichment (6-mer frequency, TF over GST control)"
same,binding signal,SPIC,"1.34 fold enrichment (6-mer frequency, TF over GST control)"
same,binding signal,ELF4,"1.35 fold enrichment (6-mer frequency, TF over GST control)"
same,binding signal,ELK4,"1.35 fold enrichment (6-mer frequency, TF over GST control)"
same,binding signal,ETV2,"1.41 fold enrichment (6-mer frequency, TF over GST control)"
same,binding signal,ELF3,"1.41 fold enrichment (6-mer frequency, TF over GST control)"
same,binding signal,CRX,"2.05 fold enrichment (6-mer frequency, TF over GST control)"
same,binding signal,ETV1,"1.47 fold enrichment (6-mer frequency, TF over GST control)"
same,binding signal,ERF,"1.43 fold enrichment (6-mer frequency, TF over GST control)"
same,binding signal,ETV3L,"1.5 fold enrichment (6-mer frequency, TF over GST control)"
same,binding signal,ETS2,"1.4 fold enrichment (6-mer frequency, TF over GST control)"
same,binding signal,SPDEF,"1.42 fold enrichment (6-mer frequency, TF over GST control)"
same,binding signal,ETV7,"1.22 fold enrichment (6-mer frequency, TF over GST control)"
same,binding signal,ELF5,"1.3 fold enrichment (6-mer frequency, TF over GST control)"
same,binding signal,ETV3,"1.37 fold enrichment (6-mer frequency, TF over GST control)"
same,binding signal,ETV6,"1.21 fold enrichment (6-mer frequency, TF over GST control)"
